In PubChem BioAssay (EPA / NIEHS):
Several values for one entry are separate records, joined by “and”; a condition that tells them apart may be missing. Equal values may be shown once. Results filed as inconclusive are left out. Where a structure was tested more than once in an assay, its records may differ in their call. Activity calls are given as the source filed them. Rule for the calls: active = hit-call score of the fitted dose curve at least 0.9, where 1 is the maximum; inconclusive = response in the unintended direction; inactive = score below 0.9.

Assays:
[1] = molecular target: rat Glycine Receptor, Strychnine-sensitive (GlyRStrySens), Glra1 (gene 25674) (UniProt P07727); assay: NVS_LGIC_rGlyRStrySens: NovaScreen (NVS) Ligand-Gated Ion Channel Assay for rat Glycine Receptor, Strychnine-sensitive (GlyRStrySens) (AID 2283341)
Sequence of rat Glycine Receptor, Strychnine-sensitive (GlyRStrySens), Glra1 (gene 25674) (P07727 whole entry, looked up): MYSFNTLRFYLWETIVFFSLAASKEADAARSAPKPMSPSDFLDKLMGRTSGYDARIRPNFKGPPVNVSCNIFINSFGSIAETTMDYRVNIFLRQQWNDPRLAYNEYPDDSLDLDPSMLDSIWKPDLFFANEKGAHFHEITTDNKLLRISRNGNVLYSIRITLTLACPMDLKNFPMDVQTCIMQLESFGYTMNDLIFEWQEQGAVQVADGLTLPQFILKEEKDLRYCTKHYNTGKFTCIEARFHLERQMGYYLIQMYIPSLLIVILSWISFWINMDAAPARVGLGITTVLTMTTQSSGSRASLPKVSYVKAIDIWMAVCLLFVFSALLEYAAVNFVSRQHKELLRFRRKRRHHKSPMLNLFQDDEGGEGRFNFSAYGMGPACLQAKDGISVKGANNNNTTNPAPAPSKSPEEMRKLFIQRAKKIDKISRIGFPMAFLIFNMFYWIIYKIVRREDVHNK
Method in brief: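 Radioligand displacement on rat spinal cord membranes, 1 hr, filter scintillation read-out. Single-concentration duplicate screen at 25 uM; chemicals meeting threshold (e.g., 30% inhibition) rerun in concentration-response up to 50 uM. Loss of binding fitted versus DMSO.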

[2] = molecular target: Estrogen receptor (Homo sapiens) (UniProt P03372); assay: NVS_NR_hER: NovaScreen (NVS) Nuclear Receptor Binding Assay for human Estrogen Receptor (ER) (AID 2283348)
Sequence of Estrogen receptor (Homo sapiens) (P03372 whole entry, looked up, the tested form may be a part): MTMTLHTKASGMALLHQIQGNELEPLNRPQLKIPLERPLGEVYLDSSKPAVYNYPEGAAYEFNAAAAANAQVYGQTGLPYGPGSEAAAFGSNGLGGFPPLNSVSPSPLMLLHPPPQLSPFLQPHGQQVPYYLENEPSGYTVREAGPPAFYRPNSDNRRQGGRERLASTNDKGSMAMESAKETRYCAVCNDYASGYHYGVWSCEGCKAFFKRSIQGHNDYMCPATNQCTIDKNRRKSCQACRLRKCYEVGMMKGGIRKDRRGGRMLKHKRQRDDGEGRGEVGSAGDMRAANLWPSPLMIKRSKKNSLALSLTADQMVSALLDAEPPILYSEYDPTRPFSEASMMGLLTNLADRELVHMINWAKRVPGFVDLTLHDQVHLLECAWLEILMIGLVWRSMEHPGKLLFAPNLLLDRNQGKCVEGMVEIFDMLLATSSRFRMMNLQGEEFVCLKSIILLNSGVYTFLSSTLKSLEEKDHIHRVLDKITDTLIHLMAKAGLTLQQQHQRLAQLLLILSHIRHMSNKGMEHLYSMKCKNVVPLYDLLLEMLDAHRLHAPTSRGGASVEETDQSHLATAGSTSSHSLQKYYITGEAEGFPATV
Method in brief: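 Cell-free radioligand binding with protein extracted from MCF7 cells; scintillation counting 18 hours after dosing. Loss of signal versus DMSO baseline read as displacement; primary single-concentration screen at 25 uM in duplicate, actives retested in concentration series.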

[3] = molecular target: Estrogen receptor (Homo sapiens) (UniProt P03372); assay: OT_ER_ERaERa_1440: Odyssey Thera (OT) 24-hour HEK293T Protein-Complementation Assay for Estrogen Receptor-alpha/-alpha Homodimer (AID 2283349);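 note: hits raise fluorescence above DMSO for agonists and antagonists alike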
Method in brief: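 Readout is the rise in mean fluorescence from reporter fragment complementation when ERα LBD (aa 310-547) units dimerize in HEK293T cells. Measured 24 h after dosing and analysed as increase over DMSO control.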

[4] = molecular target: Estrogen receptor (Homo sapiens) (UniProt P03372); assay: OT_ER_ERaERa_0480: Odyssey Thera (OT) 8-hour HEK293T Protein-Complementation Assay for Estrogen Receptor-alpha/-alpha Homodimer (AID 2283351);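 note: rise in fluorescence from reassembled reporter fragments on ERα LBD homodimer in nucleus or whole cell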
Method in brief: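 Binding reporter in which dimerisation of ERα LBD (aa 310-547) fusions reconstitutes a fluorescent reporter in HEK293T cells. Compounds incubated 8 h; mean fluorescence intensity increase versus DMSO scored.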

[5] = molecular target: Estrogen receptor (Homo sapiens) + Estrogen receptor beta (Homo sapiens) (UniProt P03372+Q92731); assay: OT_ER_ERaERb_0480: Odyssey Thera (OT) 8-hour HEK293T Protein-Complementation Assay for Estrogen Receptor-alpha/-beta Heterodimer (AID 2283352)
Sequence of Estrogen receptor (Homo sapiens) + Estrogen receptor beta (Homo sapiens) (P03372 whole entry, looked up): as the sequence (P03372 whole entry, looked up, the tested form may be a part) above
Sequence of Estrogen receptor (Homo sapiens) + Estrogen receptor beta (Homo sapiens) (Q92731 whole entry, looked up): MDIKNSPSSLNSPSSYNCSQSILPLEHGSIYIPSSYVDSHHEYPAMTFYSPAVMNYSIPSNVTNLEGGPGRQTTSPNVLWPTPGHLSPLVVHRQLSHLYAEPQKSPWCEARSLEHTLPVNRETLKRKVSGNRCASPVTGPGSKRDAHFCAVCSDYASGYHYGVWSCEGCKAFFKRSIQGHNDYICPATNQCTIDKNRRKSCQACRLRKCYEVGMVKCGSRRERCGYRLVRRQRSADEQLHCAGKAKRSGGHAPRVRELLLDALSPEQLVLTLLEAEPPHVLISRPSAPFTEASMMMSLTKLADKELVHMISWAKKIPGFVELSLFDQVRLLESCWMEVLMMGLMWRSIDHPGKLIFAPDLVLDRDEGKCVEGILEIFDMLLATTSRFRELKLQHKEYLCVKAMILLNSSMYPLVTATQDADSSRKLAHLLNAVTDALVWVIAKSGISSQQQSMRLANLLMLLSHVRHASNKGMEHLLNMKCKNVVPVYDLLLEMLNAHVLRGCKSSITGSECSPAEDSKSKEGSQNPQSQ
Method in brief: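 Compound added to HEK293T cells carrying split-reporter-tagged ER-alpha and ER-beta LBDs, incubated 8 hours, then imaged by laser scanning cytometer. Signal rise in nucleus, or nucleus and cytoplasm, over vehicle was fitted in the positive direction.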

[6] = molecular target: rat Peripheral-type Benzodiazepine Receptor (PBR), Tspo (gene 24230) (UniProt P16257); assay: NVS_MP_rPBR: NovaScreen (NVS) Membrane Protein Assay for rat Peripheral-type Benzodiazepine Receptor (PBR) (AID 2283335)
Sequence of rat Peripheral-type Benzodiazepine Receptor (PBR), Tspo (gene 24230) (P16257 whole entry, looked up): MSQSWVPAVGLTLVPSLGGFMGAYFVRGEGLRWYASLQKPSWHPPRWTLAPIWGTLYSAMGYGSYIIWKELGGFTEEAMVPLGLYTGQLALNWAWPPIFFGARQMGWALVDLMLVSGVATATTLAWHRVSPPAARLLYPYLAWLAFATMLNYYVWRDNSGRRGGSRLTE
Method in brief: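 Radioligand displacement, rat kidney membrane prep, 1 h exposure, filter-based scintillation read; DMSO baseline, loss-of-signal scored. Primary screen at 25 uM in duplicate, actives followed up in concentration series.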

[7] = molecular target: bovine Estrogen Receptor (ER), ESR1 (gene 407238) (UniProt P49884); assay: NVS_NR_bER: NovaScreen (NVS) Nuclear Receptor Binding Assay for bovine Estrogen Receptor (ER) (AID 2283345);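 note: actives lower the bound radioligand count which means they displace the ER ligand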
Sequence of bovine Estrogen Receptor (ER), ESR1 (gene 407238) (P49884 whole entry, looked up): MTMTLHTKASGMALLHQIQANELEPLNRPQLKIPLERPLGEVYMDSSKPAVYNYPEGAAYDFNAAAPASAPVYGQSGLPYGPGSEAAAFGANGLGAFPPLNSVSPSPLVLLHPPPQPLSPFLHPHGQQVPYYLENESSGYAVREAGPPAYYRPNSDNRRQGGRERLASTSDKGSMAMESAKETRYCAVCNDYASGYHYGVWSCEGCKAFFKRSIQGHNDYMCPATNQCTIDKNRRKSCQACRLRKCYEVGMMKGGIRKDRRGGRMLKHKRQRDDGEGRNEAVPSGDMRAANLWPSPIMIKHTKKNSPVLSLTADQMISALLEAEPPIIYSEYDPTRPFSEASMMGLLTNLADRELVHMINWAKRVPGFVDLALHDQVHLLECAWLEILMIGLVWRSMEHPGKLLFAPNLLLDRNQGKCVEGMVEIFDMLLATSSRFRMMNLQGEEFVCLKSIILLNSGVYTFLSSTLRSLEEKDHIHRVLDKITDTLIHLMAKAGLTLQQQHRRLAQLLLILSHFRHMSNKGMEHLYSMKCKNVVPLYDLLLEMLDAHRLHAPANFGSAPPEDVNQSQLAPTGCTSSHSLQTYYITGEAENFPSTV
Method in brief: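 Cell-free radioligand binding with bovine uterine membrane extracts, read 18 hours after dosing by scintillation counting. Loss of signal versus DMSO baseline indicates displacement. Primary screen run in duplicate at 25 uM, actives followed in concentration series.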

[8] = molecular target: human Constitutive Androstane Receptor (CAR), NR1I3 (gene 9970) (UniProt Q14994); assay: NVS_NR_hCAR_Antagonist: NovaScreen (NVS) Nuclear Receptor Binding Assay for human Constitutive Androstane Receptor Antagonism (CAR) (AID 2283344)
Sequence of human Constitutive Androstane Receptor (CAR), NR1I3 (gene 9970) (Q14994 whole entry, looked up): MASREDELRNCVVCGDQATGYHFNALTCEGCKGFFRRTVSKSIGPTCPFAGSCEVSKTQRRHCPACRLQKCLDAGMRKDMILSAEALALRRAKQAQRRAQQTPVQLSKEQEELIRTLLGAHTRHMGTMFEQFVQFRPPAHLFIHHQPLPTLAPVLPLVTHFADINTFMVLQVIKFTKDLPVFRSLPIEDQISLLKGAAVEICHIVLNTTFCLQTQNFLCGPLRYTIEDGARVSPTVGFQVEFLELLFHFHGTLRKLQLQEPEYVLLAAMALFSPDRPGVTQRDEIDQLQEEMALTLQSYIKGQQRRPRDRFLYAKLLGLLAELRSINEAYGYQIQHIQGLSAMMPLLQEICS
Method in brief: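 Cell-free TR-FRET binding read 1 h after dosing, antagonist mode; loss of signal versus DMSO baseline. Primary screen in duplicate at a single 25 uM; actives retested in concentration series.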

[9] = molecular target: Bile acid receptor (Homo sapiens) (UniProt Q96RI1); assay: NVS_NR_hFXR_Antagonist: NovaScreen (NVS) Nuclear Receptor Binding Assay for human Farnesoid X Receptor Antagonism (FXR) (AID 2283350)
Sequence of Bile acid receptor (Homo sapiens) (Q96RI1 whole entry, looked up): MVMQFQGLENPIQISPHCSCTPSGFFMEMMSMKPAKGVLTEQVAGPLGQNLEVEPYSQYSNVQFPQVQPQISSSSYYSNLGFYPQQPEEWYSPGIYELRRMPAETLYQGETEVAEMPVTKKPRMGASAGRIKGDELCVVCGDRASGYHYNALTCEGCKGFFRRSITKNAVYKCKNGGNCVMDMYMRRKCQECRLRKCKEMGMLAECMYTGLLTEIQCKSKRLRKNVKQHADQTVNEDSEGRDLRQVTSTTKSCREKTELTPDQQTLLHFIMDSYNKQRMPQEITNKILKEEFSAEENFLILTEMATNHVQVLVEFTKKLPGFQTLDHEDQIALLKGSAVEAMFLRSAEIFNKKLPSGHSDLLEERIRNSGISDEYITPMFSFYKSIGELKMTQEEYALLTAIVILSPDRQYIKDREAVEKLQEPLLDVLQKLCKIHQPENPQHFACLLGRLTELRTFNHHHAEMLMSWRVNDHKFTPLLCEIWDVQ
Method in brief: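 Cell-free TR-FRET ligand-binding read-out on human FXR (NR1H4) in antagonist mode, measured 1 h after dosing. Primary screen in duplicate at 25 uM, actives retested in concentration series; signal loss scored versus DMSO.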

[10] = molecular target: bovine Gamma-Aminobutyric Acid Type A Receptor Agonist (GABAR Agonist), GABRA1 (gene 780973) (UniProt P08219); assay: NVS_LGIC_bGABAR_Agonist: NovaScreen (NVS) Ligand-Gated Ion Channel Assay for bovine Gamma-Aminobutyric Acid Type A Receptor Agonist (GABAR Agonist) (AID 2283338)
Sequence of bovine Gamma-Aminobutyric Acid Type A Receptor Agonist (GABAR Agonist), GABRA1 (gene 780973) (P08219 whole entry, looked up): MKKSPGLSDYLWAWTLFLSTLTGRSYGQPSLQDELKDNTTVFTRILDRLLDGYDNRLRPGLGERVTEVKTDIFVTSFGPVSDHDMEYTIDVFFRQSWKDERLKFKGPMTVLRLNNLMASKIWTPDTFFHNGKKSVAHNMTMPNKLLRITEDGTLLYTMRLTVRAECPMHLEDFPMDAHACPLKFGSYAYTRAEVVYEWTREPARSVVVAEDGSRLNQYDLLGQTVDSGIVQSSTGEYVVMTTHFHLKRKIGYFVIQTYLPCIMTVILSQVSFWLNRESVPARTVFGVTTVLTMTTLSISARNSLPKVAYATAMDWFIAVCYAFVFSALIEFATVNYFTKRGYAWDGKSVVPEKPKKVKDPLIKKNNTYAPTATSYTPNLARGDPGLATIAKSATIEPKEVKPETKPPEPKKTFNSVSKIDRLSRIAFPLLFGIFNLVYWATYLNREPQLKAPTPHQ
Method in brief: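 Radioligand binding to bovine cerebellar membranes in agonist format, read by filter-based scintillation counting after 1 h. Primary screen in duplicate at 25 uM, with actives followed in concentration series. Gain of signal versus DMSO.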

NCBI gene 100848466 = assay: NVS_NR_bPR: NovaScreen (NVS) Nuclear Receptor Binding Assay for bovine Progextron Receptor (PR) (AID 2283343)
Method in brief: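 Bovine uterine membrane preparation, cell-free; radioligand competitive displacement measured by scintillation counting 18 hours after dosing. Loss of signal versus DMSO baseline indicates binding; primary HTS single concentration 25 uM in duplicate, actives followed in concentration series.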

[11] = system: guinea pig Histamine Receptor (H2), gene 100729734; assay: NVS_GPCR_gH2: NovaScreen (NVS) G Protein-Coupled Receptor Assay for guinea pig Histamine Receptor (H2) (AID 2283342)
Method in brief: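 Radioligand displacement on guinea pig striatal membranes, 1 h after dosing, filter-based scintillation counting; loss of signal versus DMSO. Single-point screen at 25 uM in duplicate, then concentration-response up to 50 uM.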

[12] = molecular target: Bile acid receptor (Homo sapiens) (UniProt Q96RI1); assay: NVS_NR_hFXR_Agonist: NovaScreen (NVS) Nuclear Receptor Binding Assay for human Farnesoid X Receptor Agonism (FXR) (AID 2283347)
Method in brief: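 Cell-free TR-FRET binding assay with extracted human FXR protein, agonist format, read 1 h after dosing. Primary screen at 25 uM single concentration in duplicate, actives retested in concentration series; gain of signal versus DMSO.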

Measured: AC50

CC(Oc1ccc(Cl)cc1Cl)C(=O)O (centres undefined)
inactive: [1] | [2] | [3] | [4]

COC(=O)C=C(C)OP(=O)(OC)OC
inactive: [3] | [4] | [5]

CC1=C(C(=O)Nc2ccccc2)SCCO1
active: [6] 12.3 µM
inactive: [3] | [5]

Cc1cc(Cl)ccc1OCC(=O)O
inactive: [7] | [2] | [3] | [4]

O=C(O)c1nc(Cl)ccc1Cl
inactive: [3] | [4]

N#Cc1cc(Br)c(O)c(Br)c1
inactive: [8] | [7] | [2] | [3] | [9] | [4]

COc1nc(C)nc(NC(=O)NS(=O)(=O)c2ccccc2Cl)n1
inactive: [7] | [2]

CC(C)Oc1cc(-n2nc(C(C)(C)C)oc2=O)c(Cl)cc1Cl
inactive: [3] | [4] | [5]

CCNc1nc(Cl)nc(NC(C)C)n1
inactive: [10] | [2] | [3] | [4] | [5]

CNC(=O)ON=CC(C)(C)SC
inactive: NCBI gene 100848466 | [8] | [3] | [4]

CCCN(CCC)c1c([N+](=O)[O-])cc(S(N)(=O)=O)cc1[N+](=O)[O-]
active: [8] 526 nM and 6.79 µM | [9] 26.4 µM
inactive: [7] | [2] | [3] | [9] | [4]

N#CC(CCc1ccc(Cl)cc1)(Cn1cncn1)c1ccccc1 (centres undefined)
inactive: [11] | [3] | [4]

COP(N)(=O)SC (centres undefined)
inactive: [8] | [7] | [3] | [9] | [5]

N#Cc1nn(-c2c(Cl)cc(C(F)(F)F)cc2Cl)c(N)c1S(=O)C(F)(F)F (centres undefined)
inactive: [12] | [3] | [4]

CCCCNC(=O)n1c(NC(=O)OC)nc2ccccc21
inactive: [1] | [3] | [4] | [5]

CCON=C(CC)C1=C(O)CC(c2c(C)cc(C)cc2C)CC1=O (centres undefined)
inactive: [8] | [3] | [4]

COC(=O)c1ccccc1C(=O)OC
not listed: [1] | [2] | [6] | [7] | [10]
inactive: all other assays above
